This passage reports Potency results from PubChem BioAssay (NCATS).

Molecules are shown by their SMILES. Records with an inconclusive call do not appear. The source made the active and inactive calls. The call rests on the fitted dose curve; in most records, active means well fitted inhibition curve with a large enough effect; inconclusive means small, poorly fitted or top-dose-only effect; inactive means no such curve, though single readings can be large or run the other way.
Potency means the concentration at half of the fitted maximal effect.

One assay can be described thus: qHTS assay for measurement of the activity of small molecule inhibitors on Zika virus induced Caspase-3 activity in human astrocytoma cells (AID 1224859). Particulars: SNB-19 ZIKV-induced caspase-3/7, luminescence, 6 h; series mostly up to 45.7 µM. The method, boiled down: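 Caspase activation in ZIKV-infected SNB-19 cells (2 FFU/cell, 6 h) measured by Caspase-Glo 3/7 luminescence after 30 min RT; compound pre-incubated 1 h; normalised to uninfected and infected controls.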
(In general: qHTS replaces the single test concentration by a dilution series.)
For `C=C1[C@H](n2cnc3c(=O)[nH]c(N)nc32)C[C@H](O)[C@H]1CO`, the Potency result was “inactive”.
On to `C[C@@H](O[C@H]1OCCN(Cc2n[nH]c(=O)[nH]2)[C@@H]1c1ccc(F)cc1)c1cc(C(F)(F)F)cc(C(F)(F)F)c1`, for which the Potency result was “inactive”.
As to `CC(O)=C(C#N)C(=O)Nc1ccc(C(F)(F)F)cc1`, the Potency is 1.18 µM (active).
Turning to `CCC(=O)NCC[C@@H]1CCc2ccc3c(c21)CCO3`, the Potency entry is “inactive”.
On the same count and under the same terms, as for `O[C@@H](COc1cccc2ncccc12)CN1CCN(C2c3ccccc3[C@@H]3[C@H](c4ccccc42)C3(F)F)CC1` (stereo partly drawn), the entry is “inactive”.
Take `Cc1csc(-c2nnc(Nc3ccc(Oc4ncccc4-c4ccnc(N)n4)cc3)c3ccccc23)c1`: the Potency entry is “inactive”.

The next assay can be described thus: qHTS Screen of the MIPE 4.0 Collection Against Ewings Sarcoma (RDES) (AID 1259252). Further: nearly all actives have a fitted effect of over 35% in size. Particulars: RD-ES Ewing sarcoma viability, CellTiter-Glo, 48 h; series mostly up to 45.8 µM. The gist of the method:
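Log-phase cells in RPMI with 5% FBS attached for 4 h, then received compounds as a titration for 48 h at 37C, 5% CO2. Viability was read by CellTiter-Glo luminescence and normalized to DMSO and no-cell wells.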
For `CCCCc1ccc(NS(=O)(=O)c2ccc(C)c(C(=O)N3CCN(c4cccc(C)c4C)CC3)c2)cc1`, the Potency entry is “inactive”.
On to `CC[C@]1(O)C[C@H]2CN(CCC3=c4ccccc4=N[C]3[C@@](C(=O)OC)(c3cc4c(cc3OC)N(C)[C@H]3[C@@](O)(C(N)=O)[C@H](O)[C@]5(CC)C=CCN6CC[C@]43[C@@H]65)C2)C1`, for which the Potency was 0.0033 µM (active).
Turning to `O=c1[nH]c(=O)n([C@H]2C[C@@H](O)[C@@H](CO)O2)cc1I`, the Potency result was “inactive”.
On the same count and under the same terms, next, `Cc1nc(NC(=O)N2CCC[C@@H]2C(N)=O)sc1-c1csc(C(C)(C)C)n1`: 5.26 µM (active); `O=C1CN2Cc3c(ccc(Cl)c3Cl)N=C2N1`: 23.5 µM (active); `Cc1c(C(=O)Nc2ccc(N3C[C@@H](C)O[C@@H](C)C3)nc2)cccc1-c1ccc(OC(F)(F)F)cc1`: 13.2 µM (active).
Regarding `CC(C)C[C@@H](C(=O)N[C@H](C(=O)OC1CCCC1)c1ccccc1)[C@H](O)C(=O)NO`, the Potency is 26.4 µM (active).
Turning to `NCC1CCC(C(=O)O)CC1` (stereo not drawn), the Potency entry is “inactive”.
With `CN(C)CCN(C)C(=O)c1ccc(NC(=O)Nc2ccc(-c3nc(N4CCOCC4)c4ccn(CC(F)(F)F)c4n3)cc2)cc1`, the Potency is 0.0187 µM (active).
In the case of `CC(=O)OCC(=O)[C@@]1(O)CC[C@H]2[C@@H]3CCC4=CC(=O)C=C[C@]4(C)[C@@H]3[C@@H](O)C[C@@]21C`, the Potency result was “inactive”.
On to `CCc1cc(-c2n[nH]c(C)c2-c2ccc3c(c2)OCCO3)c(O)cc1O`, for which the Potency was 9.35 µM (active).
In the case of `CC(=O)NCCC(=O)N[C@@H](CCC(N)=O)C(=O)N[C@@H](CO)C(=O)N[C@@H](CCC(N)=O)C(=O)N[C@@H](CCC(N)=O)C(=O)N[C@H](C(=O)N[C@@H](Cc1ccccc1)C(=O)N[C@]1(C)CCCCCCC=CCCC[C@@](C)(C(=O)N[C@@H](CCC(N)=O)C(=O)N[C@@H](CC(N)=O)C(N)=O)NC(=O)[C@H](CC(C)C)NC(=O)[C@H](CC(C)C)NC(=O)[C@@H](CCCNC(=N)N)NC(=O)[C@H](Cc2c[nH]c3ccccc23)NC(=O)[C@H](CC(C)C)NC(=O)[C@H](CC(N)=O)NC1=O)[C@H](C)O`, the Potency was 18.7 µM (active).
As to `Cc1ccccc1C(C(=O)NC1CCCCC1)N(C(=O)CNc1ccc(C#N)cc1)c1cccc(F)c1` (stereo not drawn), the Potency entry is “inactive”.
Still for that read-out and setting: as for `CC[C@H]1OC(=O)[C@H](C)[C@@H](O[C@H]2C[C@@](C)(OC)[C@@H](O)[C@H](C)O2)[C@H](C)[C@@H](O[C@@H]2O[C@H](C)C[C@H](N(C)C)[C@H]2O)[C@](C)(O)C[C@H](C)C(=NOCOCCOC)[C@H](C)[C@@H](O)[C@]1(C)O`, the entry is “inactive”.
With `COc1ccc(CCC(=O)Nc2nc3ccc(Cl)cc3s2)cc1OC`, the Potency was 20.9 µM (active).
Take `O=C(O)CCC=CCC[C@@H]1[C@H](N2CCCCC2)[C@@H](O)C[C@@H]1OCc1ccc(-c2ccccc2)cc1`: the Potency entry is “inactive”.
Regarding `C[C@H](CCC(=O)O)[C@H]1CC[C@H]2[C@H]3[C@@H](CC[C@]12C)[C@@]1(C)CC[C@@H](O)C[C@H]1C[C@@H]3O`, the Potency result was “inactive”.
For the compound `O=C(CO)N1CCC(c2[nH]nc(-c3ccc(Cl)cc3)c2-c2ccncn2)CC1`, the Potency result was “inactive”.
As to `O=C(Nc1ncc(SCCN2CCCC2)s1)[C@]1(c2ccc(S(=O)(=O)C3CC3)cc2)C[C@@H]1C1CCCCC1`, the Potency was 13.2 µM (active).
The same measure, in the same setting: as for `CCOC(=O)[C@@H](N)CCC(=O)N[C@@H](CSCc1ccccc1)C(=O)N[C@@H](C(=O)OCC)c1ccccc1`, the entry is “inactive”.
Regarding `N#CC(=C1Nc2ccccc2S1)c1ccnc(OCc2ccc(CN3CCOCC3)cc2)n1`, the Potency is 7.43 µM (active).
As to `C[C@]12CCC3=C4CCC(=O)C=C4CC[C@@H]3[C@H]1CC[C@@]2(O)CC#N`, the Potency entry is “inactive”.
With `Cc1ccc(S(=O)(=O)Nc2nc3ccccc3nc2Nc2ccc3nsnc3c2)cc1`, the Potency is 8.12 µM (active).
Turning to `CC1=C(CC(=O)O)c2cc(F)ccc2C1=Cc1ccc(S(C)=O)cc1` (stereo not drawn), the Potency is 1.18 µM (active).
Turning to `O=c1[nH]nc(OCCCc2ccc(Cl)cc2)c(NCc2cccnc2)c1Br`, the Potency is 18.7 µM (active).
In the case of `COc1cc2c(cc1Cc1cccc(Cl)c1F)c(=O)c(C(=O)O)cn2[C@H](CO)C(C)C`, the Potency was 26.4 µM (active).
For the compound `CC(C)C[C@@H](N)[C@H](O)C(=O)N[C@H](C(=O)N[C@H](C(=O)N[C@@H](CC(=O)O)C(=O)O)C(C)C)C(C)C`, the Potency was 20.9 µM (active).
As to `C=C1[C@H](n2cnc3c(=O)[nH]c(N)nc32)C[C@H](O)[C@H]1CO`, the Potency is 9.35 µM (active).
In the case of `CC(O)=C(C#N)C(=O)Nc1ccc(C(F)(F)F)cc1`, the Potency is 23.5 µM (active).
Take `CCC(=O)NCC[C@@H]1CCc2ccc3c(c21)CCO3`: the Potency result was “inactive”.
For the compound `O[C@@H](COc1cccc2ncccc12)CN1CCN(C2c3ccccc3[C@@H]3[C@H](c4ccccc42)C3(F)F)CC1` (stereo partly drawn), the Potency was 20.9 µM (active).
For the compound `Cc1csc(-c2nnc(Nc3ccc(Oc4ncccc4-c4ccnc(N)n4)cc3)c3ccccc23)c1`, the Potency is 0.0296 µM (active).
